Screens as filed in PubChem.
This is a sample that favours compounds with a hit; in the whole collection about 1.2% have one here.
BJeLR lethal: BJeLR cell viability loss | inhibition, % (concentration not given with the values) | BJeLR (HRASV12) viability, CellTiter-Glo ATP luminescence, 48 h | hit rate 0.17% among 300,000; in the data active means inhibition above about 50%
Sa RN4220 lethal: S. aureus RN4220 growth inhibition; hit rate 0.33% among 330,000; inhibition, % (no concentration beside the values); AID 1259311; OD600, 16 h; in the data active means inhibition above about 85%
MazEF act: MazEF (E. coli) toxin RNase activation. P0AE70. FAM/BHQ RNA-DNA oligo cleavage fluorescence, 5 h. activation, % at 20 µM. hit rate 0.32% among 350,000. AID 504720; in the data active means activation above about 50%
Target sequence (P0AE70 whole entry, looked up): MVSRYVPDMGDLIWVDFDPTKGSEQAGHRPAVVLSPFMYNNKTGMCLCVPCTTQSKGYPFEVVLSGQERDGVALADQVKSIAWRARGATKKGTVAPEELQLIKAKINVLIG
Sa ugtP lethal: kills S. aureus RN4220 lacking UgtP | S. aureus RN4220 ugtP deletion, OD600 growth, 16 h | growth inhibition, % (test concentration not listed) | hit rate 0.54% among 330,000; in the data active means growth inhibition above about 68%
PriA SSB inh: inhibitors of Klebsiella pneumoniae PriA binding to SSB C-terminal tail | AlphaScreen SSBct-PriA binding, biotinylated peptide | inhibition, % at 33 µM | hit rate 0.6% among 430,000 | AID 1272365; in the data active means inhibition mostly above about 37%, no sharp cut-off; inactive means mostly below about 20%
Large screens that a line does not name were inactive; ! = not active in a repeat.

CC(C)C(=O)Nc1cccc(NC(=S)NC(=O)c2ccc(Cl)cc2)c1	Sa ugtP lethal 83
COc1ccc(Nc2ccc3c(c2)=NC2(CCCCC2)[N+]=3[O-])cc1	PriA SSB inh 65
CC(C)C(=O)Nc1cccc(NC(=S)NC(=O)c2ccc3c(c2)OCO3)c1	none
C#CCOc1ccc(C2C3=C(COC3=O)Nc3cc4c(cc32)OCO4)cc1OC (stereo unspecified)	BJeLR lethal 61
Cc1ccc2nc(N3CCN(CCO)CC3)nc(-c3ccccc3)c2c1	PriA SSB inh 38!
O=C(NC1CCN(C(=O)Nc2cccc(F)c2)CC1)c1ccco1	PriA SSB inh 58 (no result: Sa RN4220 lethal, Sa ugtP lethal)
Cc1c(CNS(=O)(=O)c2ccccc2F)sc2nc(-c3ccc(F)cc3)cn12	PriA SSB inh 36 (no result: BJeLR lethal, Sa RN4220 lethal, MazEF act, Sa ugtP lethal)
CCC1(O)C(=O)OCc2c1cc1n(c2=O)Cc2cc3cc(O)ccc3nc2-1 (stereo unspecified)	none (no result: BJeLR lethal, Sa RN4220 lethal, Sa ugtP lethal)
CCN(c1cccc(C)c1)S(=O)(=O)c1ccc2c(c1)CCCN2C(C)=O	none
O=C(NCc1cccnc1)c1ccc(COc2ccc(Cl)cc2)cc1	none
CC(C)(C)C(=O)Nc1ccc(N2CCN(S(C)(=O)=O)CC2)cc1	none
CN(C)CCN(C(=O)c1ccccc1[N+](=O)[O-])c1nc2ccc(Br)cc2s1	PriA SSB inh 47 (no result: BJeLR lethal, Sa RN4220 lethal, MazEF act, Sa ugtP lethal)
CCC[C@@H](CN1CCC[C@H]1CN1C(N)=NC[C@H]1CC(C)C)N1C[C@@H](Cc2ccccc2)N(CCc2ccc(Cl)c(Cl)c2)C1=N	Sa RN4220 lethal 100, Sa ugtP lethal 100 (no result: BJeLR lethal)
O=C(O)CSc1nnc(COc2cccc3ccccc23)n1Cc1ccccc1	none
O=C(Oc1ccc([N+](=O)[O-])cc1)N1CCC(N2CCCCC2)CC1	none
FC(F)(F)c1cccc(NC(=S)NCC2COc3ccccc3O2)c1 (stereo unspecified)	Sa ugtP lethal 83
COc1ccc(N(C(=O)C2COc3ccccc3O2)C(C(=O)NC2CCCCC2)c2ccccc2)cc1OC (stereo unspecified)	none
Cc1cc(C(C)(C)CC(C)(C)C)ccc1OCCOCC[N+](C)(C)Cc1ccccc1	Sa RN4220 lethal 101, Sa ugtP lethal 100 (no result: BJeLR lethal)
O=C(COc1ccc(Cl)cc1)Nc1ccc(C(=O)NCc2cccnc2)cc1	BJeLR lethal 87.3
Cc1ccc(C(=O)Nc2ccc(C(=O)NN=Cc3cccnc3)cc2)cc1	none (no result: BJeLR lethal, MazEF act)
Nc1cc(C(=O)OCC(=O)N2CCOCC2)ccc1Cl	none
COc1ccc(-c2nnc(NC(=O)Cc3ccc(F)cc3)s2)c(OC)c1	none (no result: BJeLR lethal, Sa RN4220 lethal, MazEF act, Sa ugtP lethal)
C=CC1=C(C(=O)O)N2C(=O)C(NC(=O)C(=NOCC(=O)O)c3csc(N)n3)C2SC1 (stereo unspecified)	Sa RN4220 lethal 93, Sa ugtP lethal 99 (no result: BJeLR lethal, MazEF act, PriA SSB inh)
CCCCCCNc1c([N+](=O)[O-])cc(C)cc1[N+](=O)[O-]	PriA SSB inh 60
COc1ccc(NC(=O)c2c(OC)cccc2OC)c(OC)c1	PriA SSB inh 67
Cc1cc(C)cc(C(=O)NC(=S)Nc2ccc(Cc3ccncc3)cc2)c1	Sa ugtP lethal 87
CC1(Br)C2CCCC1C2S(=O)(=O)c1ccccc1 (stereo unspecified)	none
COc1ccc(NC(=O)Nc2ccc3c(c2)CCC3)c(OC)c1	MazEF act 57
CON=CCC(=O)c1ccc(-c2ccccc2)cc1	Sa ugtP lethal 101 (no result: BJeLR lethal, MazEF act)
C[C@@]12C(=O)N(Cc3ccc(Cl)cc3)CC(=O)N1[C@H]1c3ccccc3OC[C@@H]1[C@@H]2c1ccccc1	none (no result: BJeLR lethal, Sa RN4220 lethal, Sa ugtP lethal)
CCCCNC(=O)c1c(O)c2cccc3c2n(c1=O)CCC3	none
CCCCCCCCOC(=O)c1c(CSC(=N)N)n(C)c2cc(Br)c(OC(C)=O)cc12	Sa RN4220 lethal 100, Sa ugtP lethal 101
COC(=O)c1ccc(OC(=O)CCN2C(=O)C3CCCCC3C2=O)cc1 (stereo unspecified)	none (no result: Sa RN4220 lethal, Sa ugtP lethal)
O=c1[nH]c(=O)n(C2CC(O)C(CO)O2)cc1I (stereo unspecified)	none (no result: BJeLR lethal)
Cn1c(=O)c2c(SCC(=O)NCc3ccco3)ccnc2n(C)c1=O	none (no result: BJeLR lethal, Sa RN4220 lethal, MazEF act, Sa ugtP lethal)
CN(C)c1nc(NN=Cc2ccccc2O)nc(Nc2ccc(F)cc2)n1	Sa RN4220 lethal 100, Sa ugtP lethal 100 (no result: BJeLR lethal, MazEF act)
Cc1nc(Cl)sc1C(=O)Nc1ccc2ccccc2c1	none
COc1ccc(Cl)cc1CN1CCN(c2nc(C)cc(C)c2C#N)CC1	Sa RN4220 lethal 99, Sa ugtP lethal 100
NCC(=O)Nn1cnnc1CN	PriA SSB inh 98 (no result: BJeLR lethal, Sa RN4220 lethal, MazEF act, Sa ugtP lethal)
Cc1cc(/C=N/NC(=O)c2cccc([N+](=O)[O-])c2)c(C)n1-c1ccc(Cl)cc1Cl	none (no result: Sa RN4220 lethal, Sa ugtP lethal, PriA SSB inh)
O=C(O)c1cc(-c2cccs2)[nH]n1	none
Fc1ccc(NC(=S)Nc2ccc(F)c(Cl)c2)cc1Cl	Sa RN4220 lethal 108, Sa ugtP lethal 97
Cc1c(Cl)ccc2sc(N(CCCn3ccnc3)C(=O)COc3ccccc3)nc12	PriA SSB inh 43 (no result: BJeLR lethal, Sa RN4220 lethal, MazEF act, Sa ugtP lethal)
CC(OC(=O)c1oc2ccccc2c1COc1ccccc1)C(=O)NC(N)=O (stereo unspecified)	none
CCOc1ccc2nc(N(CCCn3ccnc3)C(=O)COc3ccccc3)sc2c1	none (no result: BJeLR lethal, Sa RN4220 lethal, MazEF act, Sa ugtP lethal)
O=c1c2ccccc2nc(/C=C/c2ccc([N+](=O)[O-])o2)n1CCCO	BJeLR lethal 52, Sa RN4220 lethal 114, Sa ugtP lethal 99
O=C(c1ccc(Cl)s1)N(CCCn1ccnc1)c1nc2c(F)cccc2s1	PriA SSB inh 38 (no result: BJeLR lethal, Sa RN4220 lethal, MazEF act, Sa ugtP lethal)
Cn1ccc(C(=O)N(CCCN2CCOCC2)c2nc3ccc(F)cc3s2)n1	none (no result: BJeLR lethal, Sa RN4220 lethal, MazEF act, Sa ugtP lethal)
COc1cc2c(c(OC)c1OC)-c1ccc(N(C)CC(OC)OC)c(=O)cc1[C@@H](NC(C)=O)CC2	none
CCCC(=O)N1CCN(c2ccc(NC(=O)c3ccc([N+](=O)[O-])o3)cc2Cl)CC1	none
COC1=C(N)C(=O)c2nc(-c3nc(C(=O)O)c(C)c(-c4ccc(OC)c(OC)c4O)c3N)ccc2C1=O	none (no result: BJeLR lethal, Sa RN4220 lethal, Sa ugtP lethal)
COc1cc(NC(=O)c2cc(C3CC3)on2)c(OC)cc1Cl	none
O=C1C(=Cc2ccncc2)CCCc2ccccc21	none (no result: BJeLR lethal, Sa RN4220 lethal, Sa ugtP lethal, PriA SSB inh)
COCCN1CCCc2ccc(NS(=O)(=O)c3ccccc3Cl)cc21	none (no result: BJeLR lethal, Sa RN4220 lethal, MazEF act, Sa ugtP lethal)
COc1ccc(NC(=O)/C(Cl)=C(/Cl)S(=O)Cc2ccccc2)cn1 (stereo unspecified)	Sa ugtP lethal 87.8
CN(C)CCN(C(=O)c1ccc2ccccc2c1)c1nc2ccc(Br)cc2s1	none
CC(C)(C)c1ccc(-c2nc(C#N)c(N3CCCCC3)o2)cc1	PriA SSB inh 73 (no result: BJeLR lethal, Sa RN4220 lethal, MazEF act, Sa ugtP lethal)
Cc1cccc(/C=N\NC(=O)c2ccc(Cl)cc2)c1O	none (no result: Sa RN4220 lethal, Sa ugtP lethal, PriA SSB inh)
CN(C)CCCN(C(=O)COc1ccccc1)c1nc2c(F)cccc2s1	none
Clc1cccc(N/N=C(\Cc2nc3ccccc3[nH]2)c2ccccc2)c1	MazEF act 72 (no result: Sa RN4220 lethal, Sa ugtP lethal, PriA SSB inh)
O=C(NCCCc1ccccc1)C(=O)Nc1ccc2c(c1)OCCO2	none (no result: BJeLR lethal, Sa RN4220 lethal, MazEF act, Sa ugtP lethal)
CN(C)c1ccc(N/C=C/C(=O)c2ccc(F)cc2)cc1	MazEF act 105
CN(CCO)c1ncnc2nc[nH]c12	PriA SSB inh 104.2
COc1ccc(CS(=O)(=O)/C(Cl)=C(/Cl)C(=O)Nc2ccc(OC)nc2)cc1	Sa ugtP lethal 100.3
CN(C)CCCN(C(=O)COc1ccc(Cl)cc1)c1nc2cc3c(cc2s1)OCCO3	Sa ugtP lethal 91
Cc1cc(C)c2sc(N(CCCN(C)C)C(=O)c3ccc(S(=O)(=O)N(C)Cc4ccccc4)cc3)nc2c1	PriA SSB inh 49
COc1ccc(OC)c(CC(=O)NC(c2ccccc2)c2ccccc2)c1	none
O=C(c1ccco1)N1CCC(Cn2cccn2)CC1	none (no result: BJeLR lethal, Sa RN4220 lethal, MazEF act, Sa ugtP lethal)
Cc1cccc(C=NNC(=O)c2ccc(Cl)cc2)c1O	Sa RN4220 lethal 93 (no result: BJeLR lethal, MazEF act)
CCn1c(C)nc2cc(-c3nc4n(n3)Cc3ccccc3-4)ccc21	BJeLR lethal 63
CCCc1c(-c2ccc(O)cc2)nn(-c2ccc(O)cc2)c1-c1ccc(O)cc1	MazEF act 51 (no result: Sa RN4220 lethal, Sa ugtP lethal)
NC(=O)c1ccc(NC(=O)COc2ccc(-n3cccn3)nn2)cc1	none (no result: BJeLR lethal, Sa RN4220 lethal, MazEF act, Sa ugtP lethal)
